# Source: PubChem BioAssay (EPA / NIEHS)
# Where “and” joins values, the source holds several entries; their conditions need not be identical. Equal entries are not always repeated. More than one record can exist for a structure, and the calls need not agree. Calls of active or inactive are those of the source. How the source made its calls: active means hit-call score of the fitted dose curve at least 0.9, where 1 is the maximum; inconclusive means response in the unintended direction; inactive means score below 0.9.
# Target: Estrogen receptor beta (Homo sapiens) (UniProt Q92731)
# Experiment: OT_ER_ERbERb_1440: Odyssey Thera (OT) 24-hour HEK293T Protein-Complementation Assay for Estrogen Receptor-beta/-beta Homodimer (AID 2283380);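 further: scored as signal increase over DMSO baseline for both agonists and antagonists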
# Method: OT_ER_ERbERb_1440 is a cell-based assay that uses HEK293T, a human kidney cell line, with measurements taken at 24 hours after chemical dosing in a 384-well plate.OT_ER_ERbERb_1440 is one of one assay component(s) measured or calculated from the OT_ER_ERbERb_1440 assay. It is designed to make measurements of protein fragment complementation, a form of binding reporter, as detected with fluorescence intensity signals by Protein-fragment Complementation technology.Data from the assay component OT_ER_ERbERb_1440 was analyzed into 1 assay endpoint. This assay endpoint, OT_ER_ERbERb_1440, was analyzed in the positive analysis fitting direction relative to DMSO as the negative control and baseline of activity. Using a type of binding reporter, measures of receptor for gain-of-signal activity can be used to understand the binding at the pathway-level as they relate to the gene ESR2. Furthermore, this assay endpoint can be referred to as a primary readout, because the performed assay has only produced 1 assay endpoint. To generalize the intended target to other relatable targets, this assay endpoint is annotated to the nuclear receptor intended target family, where the subfamily is steroidal.
# Protein-fragment complementation assay, or PCA, is a method for the identification and quantification of protein-protein interactions. In the PCA, the proteins of interest ("bait" and "prey") are each covalently linked to fragments of a third protein (e.g. DHFR, which acts as a "reporter"). Interaction between the bait and the prey proteins brings the fragments of the reporter protein in close proximity to allow them to form a functional reporter protein whose activity can be measured. The OT ER beta / ER beta assay is a homodimer PCA of the ligand binding domain (LBD; amino acids 310-547) of human ER beta stably expressed in HEK293T cells. […] Cells are fixed in 4 percent formaldehyde and stained with Draq5 (BioStatus) to identify cells prior to signal detection. Fluorescent signal in the basal state of the assay is very low and is primarily punctuate and cytoplasmic. Modulation of this assay is quantified as an increase in mean fluorescence intensity in the nucleus (for agonists) or in the nucleus and cytoplasm (antagonists) relative to vehicle controls, and can be quantified on a high content imaging device or a laser scanning cytometer. The latter instrument is favored for this assay because of the rapid mode of data acquisition, the ability to acquire data from the entire cell population in a well (as opposed to a fraction of the well on the high content devices) and the larger dynamic range typically achieved with this instrument. To assess sensitivity of the ER beta/ER beta LBD assay to ligand, cells were treated with the ER agonist 17- beta-estradiol (E2) in 10-point concentration- response format for 24 hours and monitored response on a laser scanning plate cytometer (Acumen eX3; TTP Lab Tech).
# Estrogen receptor beta (Homo sapiens), sequence (Q92731 whole entry, looked up): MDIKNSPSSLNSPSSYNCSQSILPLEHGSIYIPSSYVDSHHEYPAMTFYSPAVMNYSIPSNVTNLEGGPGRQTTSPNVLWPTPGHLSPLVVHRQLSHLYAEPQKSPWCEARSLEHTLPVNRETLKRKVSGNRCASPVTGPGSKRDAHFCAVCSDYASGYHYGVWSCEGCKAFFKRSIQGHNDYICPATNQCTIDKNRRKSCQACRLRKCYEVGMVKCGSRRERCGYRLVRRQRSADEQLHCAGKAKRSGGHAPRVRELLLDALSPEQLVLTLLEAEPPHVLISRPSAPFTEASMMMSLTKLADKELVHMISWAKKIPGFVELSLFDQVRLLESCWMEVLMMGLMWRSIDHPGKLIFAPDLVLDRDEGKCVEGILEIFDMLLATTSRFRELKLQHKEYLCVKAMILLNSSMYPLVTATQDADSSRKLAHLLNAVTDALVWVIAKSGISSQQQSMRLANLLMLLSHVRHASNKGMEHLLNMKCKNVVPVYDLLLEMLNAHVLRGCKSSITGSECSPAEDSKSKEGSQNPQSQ
SMILES,outcome,AC50
CCC(C)OC(=O)N1CCCCC1CCO (centres undefined),inactive,
c1ccc(Nc2ccccc2)cc1,inactive,
CCCN(CCC)c1c([N+](=O)[O-])cc(C(F)(F)F)c(N)c1[N+](=O)[O-],inactive,
CCOC(=O)C(C)Oc1ccc(Oc2nc3ccc(Cl)cc3o2)cc1 (centres undefined),inactive,
COC(=O)CSc1cc(N=c2sc(=O)n3n2CCCC3)c(F)cc1Cl,inactive,
CCCCOC(=O)[C@@H](C)Oc1ccc(Oc2ccc(C(F)(F)F)cn2)cc1,inactive,
C#CCOC(=O)[C@@H](C)Oc1ccc(Oc2ncc(Cl)cc2F)cc1,inactive,
CC(=O)[C@H]1CC[C@H]2[C@@H]3CCC4=CC(=O)CC[C@]4(C)[C@H]3CC[C@]12C,inactive,
CC(C)CCCCCCc1ccc(O)cc1,,1.2 µM (active) and 1.06 µM (active) and 1.25 µM (active)
CCNc1nc(N)nc(Cl)n1,inactive,
c1ccc2[nH]c(-c3cscn3)nc2c1,inactive,
CCN(Cc1c(F)cccc1Cl)c1c([N+](=O)[O-])cc(C(F)(F)F)cc1[N+](=O)[O-],inactive,
CCCCC(CC)COC(=O)c1ccccc1C(=O)O (centres undefined),inactive,
O=C(O)C1(C(=O)Nc2ccc(Cl)cc2Cl)CC1,inactive,
CCCOC(=O)c1ccc(C(=O)OCCC)nc1,inactive,
CCOC(=O)c1ccc(O)cc1,inactive,28.6 µM (active) and 25.9 µM (active) and 32.9 µM (active)
C=CCOC(Cn1ccnc1)c1ccc(Cl)cc1Cl (centres undefined),,60.6 µM (active)
CC(C)(C)[C@@H](O)[C@@H](Cc1ccc(Cl)cc1)n1cncn1,inactive,
CCCCCOC(=O)COc1cc(N2C(=O)C3=C(CCCC3)C2=O)c(F)cc1Cl,inactive,

SMILES,outcome,AC50
O=C(Nc1ccc([N+](=O)[O-])cc1Cl)c1cc(Cl)ccc1O,inactive,
CCCN(CCC)C(=O)SCC,inactive,
COC(=O)c1ccccc1C(=O)O,inactive,
COC(=O)c1ccc(I)cc1S(=O)(=O)NC(=O)Nc1nc(C)nc(OC)n1,inactive,
S=C(S)NCCNC(=S)S.[Mn+2].[S-]C([S-])=NCCN=C([S-])[S-].[Zn+2],inactive,
CCCCOCCOCCOCc1cc2c(cc1CCC)OCO2,inactive,
C[C@]12C[C@H](O)[C@H]3[C@@H](CCC4=CC(=O)CC[C@@]43C)[C@@H]1CC[C@@H]2C(=O)CO,inactive,
CCSC(=O)N(CC(C)C)CC(C)C,inactive,
Cc1nn(C)c(Oc2ccccc2)c1C=NOCc1ccc(C(=O)OC(C)(C)C)cc1,inactive,
COc1c(Cl)ccc(Cl)c1C(=O)O,inactive,
N#CSCSc1nc2ccccc2s1,inactive,
O=C(c1ccc(O)cc1O)c1ccc(O)cc1O,,2.09 µM (active) and 2.02 µM (active) and 2.21 µM (active)
CCCCC(CC)CN1C(=O)C2C3C=CC(C3)C2C1=O (centres undefined),inactive,
S=C([S-])NCCNC(=S)[S-].[Mn+2],inactive,
CCCCOC(=O)C(C)Oc1ccc(Oc2ccc(C(F)(F)F)cn2)cc1 (centres undefined),inactive,
CC(=O)S[C@@H]1CC2=CC(=O)CC[C@]2(C)[C@H]2CC[C@@]3(C)[C@@H](CC[C@@]34CCC(=O)O4)[C@H]12,inactive,
CCOC(=O)COc1cc(-n2ncc(C(F)(F)F)c(C)c2=O)c(F)cc1Cl,inactive,
CCN(CC)C(=O)c1cccc(C)c1,inactive,
CCCCCCC(C)OC(=O)COc1nc(F)c(Cl)c(N)c1Cl (centres undefined),,72.8 µM (active)
